Source: PubChem BioAssay (EPA / NIEHS)
Calls of active or inactive are those of the source. The calls were made as follows: active = hit-call score of the fitted dose curve at least 0.9, where 1 is the maximum; inactive = score below 0.9.

Legend:
Conditions in all cases: mRNA level, 48 h; actives raise or lower the signal
[1] = read-out: ATP-citrate lyase (ACLY), ACLY (gene 47); assay: LTEA_HepaRG_ACLY: Life Technologies and Expression Analysis (LTEA) Assay for ATP-citrate lyase (ACLY) using HepaRG (AID 2283466)
Outline: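 HepaRG, 48 h exposure, 8-pt half-log dilutions (top 100 uM), 0.5% DMSO. Readout: ACLY mRNA, TaqMan qRT-PCR, housekeeping-normalized (ACTB/GAPDH/POLR2A). Bidirectional curve fit vs DMSO.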

[2] = read-out: Peroxisomal acyl-coenzyme A oxidase 1 (ACOX1) gene, ACOX1 (gene 51); assay: LTEA_HepaRG_ACOX1: Life Technologies and Expression Analysis (LTEA) Assay for Peroxisomal acyl-coenzyme A oxidase 1 (ACOX1) gene using HepaRG (AID 2283467)
Outline: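 Measured by qRT-PCR against three housekeeping genes: ACOX1 transcript change in human HepaRG cells after 48 h dosing. Concentrations ran up to 100 uM in half-log steps. Curves were fitted bidirectionally relative to 0.5% DMSO.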

[3] = read-out: Alkaline Phosphatase, Placental (ALPP) gene, ALPP (gene 250); assay: LTEA_HepaRG_ALPP: Life Technologies and Expression Analysis (LTEA) Assay for Alkaline Phosphatase, Placental (ALPP) gene using HepaRG (AID 2283468)
Outline: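 ALPP transcript level, measured by qRT-PCR and normalized to three housekeeping genes (ACTB, GAPDH, POLR2A), after 48 h dosing of differentiated HepaRG in serum-free induction medium. Top concentration 100 uM with half-log dilutions (8 points, 0.5% DMSO, duplicates); bidirectional fitting relative to DMSO.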

[4] = read-out: Bcl-2 (BAD) gene, BAD (gene 572); assay: LTEA_HepaRG_BAD: Life Technologies and Expression Analysis (LTEA) Assay for Bcl-2 (BAD) gene using HepaRG (AID 2283469)
Outline: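 BAD transcript change, measured by qRT-PCR against three housekeeping genes and fitted in both directions relative to 0.5% DMSO, after 48 h chemical treatment of human HepaRG liver cells at concentrations up to 100 uM.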

[5] = read-out: Bcl-2 (BAX) gene, BAX (gene 581); assay: LTEA_HepaRG_BAX: Life Technologies and Expression Analysis (LTEA) Assay for Bcl-2 (BAX) gene using HepaRG (AID 2283470)
Outline: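 Concentration-response endpoint fitted in both directions relative to 0.5% DMSO vehicle. Human HepaRG cultures receive test chemicals for 48 h at up to 100 uM; BAX mRNA is quantified by qRT-PCR against housekeeping genes.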

[6] = read-out: adenosine kinase (ADK) gene, ADK (gene 132); assay: LTEA_HepaRG_ADK: Life Technologies and Expression Analysis (LTEA) Assay for adenosine kinase (ADK) gene using HepaRG (AID 2283471)
Outline: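 Read-out is ADK transcript level measured by qRT-PCR and normalised to three housekeeping genes. Cells are human HepaRG, dosed for 48 h at up to 100 uM in 0.5% DMSO. Gain or loss of signal is fitted against DMSO controls.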

[7] = read-out: Alpha-fetoprotein (AFP) gene, AFP (gene 174); assay: LTEA_HepaRG_AFP: Life Technologies and Expression Analysis (LTEA) Assay for Alpha-fetoprotein (AFP) gene using HepaRG (AID 2283472)
Outline: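 After a 48 h plating period, cells are moved to serum-free induction medium and dosed in duplicate (100 uM maximum, half-log dilutions, 0.5% DMSO) for another 48 h. Total RNA goes to TaqMan qRT-PCR; AFP signal is housekeeping-normalized.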

[8] = read-out: BCL2L11 (gene 10018); assay: LTEA_HepaRG_BCL2L11: Life Technologies and Expression Analysis (LTEA) Assay for Bcl-2 (BCL2L11) gene using HepaRG (AID 2283473)
Outline: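 BCL2L11 transcript levels are measured by Fluidigm qRT-PCR, normalized to three housekeeping genes. HepaRG cultures were plated 48 h, then treated 48 h with test chemical (top 100 uM, half-log, 0.5% DMSO vehicle); curves were fitted bidirectionally against DMSO.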

[9] = read-out: Apolipoprotein A-V (APOA5) gene, APOA5 (gene 116519); assay: LTEA_HepaRG_APOA5: Life Technologies and Expression Analysis (LTEA) Assay for Apolipoprotein A-V (APOA5) gene using HepaRG (AID 2283474)
Outline: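 APOA5 transcript levels were quantified by qRT-PCR, normalized to three housekeeping genes, after 48 h chemical treatment of HepaRG cells (8 points, 100 uM maximum, half-log steps, 0.5% DMSO). Curves fitted in both directions against vehicle.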

[10] = read-out: Apoptosis regulator Bcl-2 (Homo sapiens) (UniProt P10415); assay: LTEA_HepaRG_BCL2: Life Technologies and Expression Analysis (LTEA) Assay for Bcl-2 gene using HepaRG (AID 2283475);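 also: BCL2 transcript by TaqMan qRT-PCR normalised to ACTB GAPDH and POLR2A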
Outline: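 Expression change of BCL2 mRNA in HepaRG after 48 h dosing, quantified by TaqMan qRT-PCR against three endogenous controls. Concentration-response used eight points up to 100 uM, vehicle 0.5% DMSO.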

[11] = read-out: Caspase-3 (Homo sapiens) (UniProt P42574); assay: LTEA_HepaRG_CASP3: Life Technologies and Expression Analysis (LTEA) Assay for cysteine-aspartic acid protease (CASP3) using HepaRG (AID 2283477)
Outline: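 Expression of CASP3 was quantified by TaqMan qRT-PCR against three housekeeping genes (ACTB, GAPDH, POLR2A), bidirectionally versus 0.5% DMSO. HepaRG cultures received compounds in duplicate, top 100 uM with half-log steps, for 48 h in serum-free induction medium.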

[12] = read-out: Cytochrome P450 (CYP24A1), CYP24A1 (gene 1591); assay: LTEA_HepaRG_CYP24A1: Life Technologies and Expression Analysis (LTEA) Assay for Cytochrome P450 (CYP24A1) using HepaRG (AID 2283478)
Outline: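 mRNA of CYP24A1 quantified by TaqMan qRT-PCR (ACTB/GAPDH/POLR2A normalization) after 48 h chemical exposure of HepaRG cells, top concentration 100 uM, half-log steps, 0.5% DMSO vehicle, duplicates. Curves fitted bidirectionally against DMSO baseline.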

[13] = read-out: Cytochrome P450 (CYP1A2), CYP1A2 (gene 1544); assay: LTEA_HepaRG_CYP1A2: Life Technologies and Expression Analysis (LTEA) Assay for Cytochrome P450 (CYP1A2) using HepaRG (AID 2283479)
Outline: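 CYP1A2 transcript measured by TaqMan qRT-PCR against three housekeeping genes after 48-hour chemical exposure of HepaRG cells. Eight-point half-log series topping at 100 uM in 0.5% DMSO, duplicates; gain or loss fitted relative to vehicle.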

[14] = read-out: cysteine-aspartic acid protease (CASP8), CASP8 (gene 841); assay: LTEA_HepaRG_CASP8: Life Technologies and Expression Analysis (LTEA) Assay for cysteine-aspartic acid protease (CASP8) using HepaRG (AID 2283480)
Outline: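 HepaRG, 48 h exposure, duplicate wells; 8 conc, half-log from 100 uM, 0.5% DMSO. Serum-free induction medium. CASP8 mRNA by TaqMan qRT-PCR, norm. ACTB/GAPDH/POLR2A; gain/loss fitted vs DMSO.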

[15] = read-out: Cytochrome P450 (CYP2B6), CYP2B6 (gene 1555); assay: LTEA_HepaRG_CYP2B6: Life Technologies and Expression Analysis (LTEA) Assay for Cytochrome P450 (CYP2B6) using HepaRG (AID 2283481)
Outline: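 CYP2B6 transcript level quantified by qRT-PCR against three housekeeping genes, fitted bidirectionally relative to DMSO. HepaRG cultures received chemicals for 48 h, 8-point half-log series from 100 uM in 0.5% DMSO, duplicate wells, serum-free induction medium.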

[16] = read-out: Cytochrome P450 2C19 (Homo sapiens) (UniProt P33261); assay: LTEA_HepaRG_CYP2C19: Life Technologies and Expression Analysis (LTEA) Assay for CYP2C19 using HepaRG (AID 2283482)
Outline: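 CYP2C19 transcript levels by qRT-PCR, normalized to three housekeeping genes, in HepaRG cells after 48 h chemical exposure. Eight-point half-log series topping at 100 uM, 0.5% DMSO vehicle. Increases and decreases both fitted against DMSO.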

[17] = read-out: CYP2C8 (gene 1558); assay: LTEA_HepaRG_CYP2C8: Life Technologies and Expression Analysis (LTEA) Assay for CYP2C8 using HepaRG (AID 2283483)
Outline: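 CYP2C8 mRNA induction or loss, by qRT-PCR normalized to ACTB/GAPDH/POLR2A, is read in HepaRG cells after 48 h treatment. Concentrations run from 100 uM down in half-log dilutions, with 0.5% DMSO as vehicle and baseline.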

[18] = read-out: CYP2C9 (gene 1559); assay: LTEA_HepaRG_CYP2C9: Life Technologies and Expression Analysis (LTEA) Assay for CYP2C9 using HepaRG (AID 2283484)
Outline: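 Cells plated 48 h, switched to serum-free induction medium, then treated in duplicate for 48 h at eight concentrations (max 100 uM, 0.5% DMSO). RNA then analysed by qRT-PCR for CYP2C9; curves fitted in both directions relative to DMSO.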

[19] = read-out: CYP2E1 (gene 1571); assay: LTEA_HepaRG_CYP2E1: Life Technologies and Expression Analysis (LTEA) Assay for CYP2E1 using HepaRG (AID 2283485)
Outline: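 Differentiated HepaRG cells were treated in duplicate for 48 h with chemicals in 0.5% DMSO, from 100 uM downward in half-log dilutions. RNA was then analysed by qRT-PCR for CYP2E1 induction or loss.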

[20] = read-out: Bcl-2 (BID) gene, BID (gene 637); assay: LTEA_HepaRG_BID: Life Technologies and Expression Analysis (LTEA) Assay for Bcl-2 (BID) gene using HepaRG (AID 2283476)
Outline: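 Gain or loss of BID expression is fitted relative to 0.5% DMSO vehicle. Human HepaRG liver cells received a 48 h chemical exposure over an eight-point concentration range.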

Measured: AC50

Chain of Caspase-3 (Homo sapiens) (P42574 whole entry, looked up): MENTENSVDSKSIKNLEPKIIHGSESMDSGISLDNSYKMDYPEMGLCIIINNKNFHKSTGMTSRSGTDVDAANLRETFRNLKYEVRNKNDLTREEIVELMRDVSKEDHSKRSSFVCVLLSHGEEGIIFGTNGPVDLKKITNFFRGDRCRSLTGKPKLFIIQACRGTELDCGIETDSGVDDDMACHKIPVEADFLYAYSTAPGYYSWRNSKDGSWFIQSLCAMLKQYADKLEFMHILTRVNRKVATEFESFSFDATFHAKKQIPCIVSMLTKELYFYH
Chain of Cytochrome P450 2C19 (Homo sapiens) (P33261 whole entry, looked up): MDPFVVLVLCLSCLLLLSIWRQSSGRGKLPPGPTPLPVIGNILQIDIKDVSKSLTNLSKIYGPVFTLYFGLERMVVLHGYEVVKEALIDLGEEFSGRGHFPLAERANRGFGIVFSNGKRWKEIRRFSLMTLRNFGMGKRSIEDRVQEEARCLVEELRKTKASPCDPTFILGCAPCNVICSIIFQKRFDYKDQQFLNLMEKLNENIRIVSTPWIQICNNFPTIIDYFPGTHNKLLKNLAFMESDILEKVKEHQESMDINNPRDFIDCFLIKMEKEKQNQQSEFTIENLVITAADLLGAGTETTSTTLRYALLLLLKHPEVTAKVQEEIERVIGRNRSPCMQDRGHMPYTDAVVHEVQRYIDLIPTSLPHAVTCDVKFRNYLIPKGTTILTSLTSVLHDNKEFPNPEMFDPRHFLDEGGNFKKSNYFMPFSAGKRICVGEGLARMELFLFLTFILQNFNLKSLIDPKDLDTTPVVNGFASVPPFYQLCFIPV
Chain of Apoptosis regulator Bcl-2 (Homo sapiens) (P10415 whole entry, looked up): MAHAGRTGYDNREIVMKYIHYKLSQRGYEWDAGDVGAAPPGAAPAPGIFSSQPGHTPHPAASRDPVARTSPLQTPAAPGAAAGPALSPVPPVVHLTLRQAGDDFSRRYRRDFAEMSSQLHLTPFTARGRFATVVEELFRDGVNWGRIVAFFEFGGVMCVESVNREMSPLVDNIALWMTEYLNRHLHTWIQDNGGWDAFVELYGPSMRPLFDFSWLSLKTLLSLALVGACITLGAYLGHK

CCCCCCC(C=O)=Cc1ccccc1
active: [15] 15.9 µM
not listed: [20]
inactive: all other assays above

Cn1cnc2c1c(=O)[nH]c(=O)n2C
not listed: [10] | [12] | [13] | [15] | [16] | [17] | [18] | [19]
inactive: all other assays above
